Experimental findings from PubChem BioAssay (NCI) are described below.

Molecules are shown by their SMILES. The panel holds about 83,000 compounds, 20% with a hit somewhere; the sample as a whole holds those more often.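 Assay: single dose, 48 h. Readout: percent growth (0 = no net growth; negative = cell death). Active: <10.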 Values without a mark were called inactive. Activity calls are given as the source filed them.

The assay concerns HL-60(TB) leukemia. As to the kind of experiment: NCI-60 one-dose screen, 48 h (100 = growth as untreated, 0 = no growth, -100 = all killed). The settings on record: 10 µM unless noted.
Turning to `CCOC(=O)c1cc(C(=O)c2ccc(OC)cc2)n2ccc(/C=C/c3cc[n+](CC(=O)c4ccc(OC)cc4)cc3)cc12`, the growth is 0.722% (active).
In the case of `CCOC(=O)c1cn2ncnc(Oc3ccc(NC(=O)NC4CC4)c(Cl)c3)c2c1C`, the growth is 83.5%.
The result for `CC(=O)c1cc2c(N)c(C(=O)Nc3ccccn3)sc2nc1C` reads 83.3%.
The result for `CCOc1ccc(/C=N\N=C\c2ccc(OCC)cc2)cc1` reads 76.6%.
